# Measurements from PubChem BioAssay AID2315 (National Center for Advancing Translational Sciences (NCATS), 2010).
# Among all 290,000 compounds or so, about 27,000 (9.3%) were called active. Only a selection was taken, and actives are over-represented in it overall. Unmarked numbers belong to inactive results. Rule as the data show it: active = inhibition mostly above about 28% (no sharp cut-off); inactive = mostly below about 43%.
# Assay: A qHTS for Small Molecule Inhibitors of Shiga Toxin; also: 0% is about no effect
# Details: Vero cells, Shiga toxin protein synthesis inhibition reporter; at 38.7 µM, hits give high values
row,Compound,inhibition
1,Cc1cc(C)c(SCCc2ccncc2)c(C)c1,-4.14%
2,Cc1csc(=Nc2ccccc2)n1CCO,-5.67%
3,CCOc1nc(-c2ccc(OC)cc2)ccc1-c1noc(-c2cc(OC)c(OC)c(OC)c2)n1,11.8%
4,C=CCNC(=S)N/N=C/c1ccc(C)s1,39.3% (active)
5,CCCNC(=O)NCc1ccc(N2CCCC2=O)cc1,-8.65%
6,COc1ccc(C(=O)N/N=c2\oc3ccccc3cc2C(N)=O)cc1,55.8%
7,Cc1cc(S(=O)(=O)c2cc3ccc(O)c(C)c3oc2=O)ccc1F,23.1%
8,CCNC(=O)CC1C(=O)N(c2ccc(OC)cc2)C(=O)N1CCOC (stereo unspecified),-7.39%
9,CN1CCC(CN)(N2CCN(c3ccccc3)CC2)CC1,-6.52%
10,CN(C)c1ccnc2sc3c(=O)n(Cc4ccccc4)cnc3c12,-12.3%
11,COc1ccc(CCNC(=O)c2ccccc2-c2ccccc2C(=O)O)cc1OC,-1.45%
12,Cc1ccc(C23CC4CC(CC(C(=O)NCC(=O)O)(C4)C2)C3)cc1,-7.52%
13,Cc1c(C)c2ccc(OCC(=O)N3CCC(C(=O)O)CC3)c(C)c2oc1=O,-1.33%
14,O=C(CP(=O)(c1ccccc1)c1ccccc1)N1CCOCC1,-5.31%
15,CCCOc1ccc(/C=N/NC(=O)C2CC2)c(OCCC)c1,-6.76%
16,CCOc1ccc(C(=O)Nc2cccc(SC)c2)cc1,47.7% (active)
17,COc1cccc2cc(C(N)=O)/c(=N\NC(=O)c3ccccc3)oc12,97% (active)
18,Cc1ccc(NC2CCCN(C(=O)CCC3(C)CC3)C2)cc1C (stereo unspecified),-22.1%
19,CCOC(=O)c1c(C)nc(-c2ccccc2)nc1NC(=O)C(C)C,38.3% (active)
20,CCCn1nnnc1NCc1ccc(CC)cc1,-8.65%
21,CCn1c(SCC(=O)NNC(=O)c2ccc(OC)cc2)nnc1C(C)C,-2.63%
22,Cc1cc(NC(=O)CSc2nc(C(C)C)nc3sc4c(c23)CCC(C)C4)no1 (stereo unspecified),22.7%
23,Cc1ccc(C(=O)NC(=S)Nc2ccc(N3CCOCC3)cc2)cc1,30%
24,O=C(c1cc2nc(-c3ccccc3)cc(-c3ccccc3)n2n1)N1CCC2(CC1)OCCO2,10.6%

row,Compound,inhibition
1,CCOc1ccc(OCc2ccc(C(=O)N(C)c3ccccc3)o2)cc1,13%
2,O=S(=O)(NCCc1ccncc1)c1ccccc1,-5.04%
3,COc1ccc(-n2c(O)c(C(C)=Nc3ccc4c(c3)CCC4)c(=O)[nH]c2=O)cc1,-5.66%
4,CCCc1nn2c(=O)cc(CSCC(=O)Nc3cccc(C)c3)nc2s1,9.11%
5,O=C(Nc1cccc([N+](=O)[O-])c1)N1CCc2ccccc2C1,88.6% (active)
6,CCN1CCN(C(=O)Cn2nc(C)n3c(cc4c(OC)cccc43)c2=O)CC1,-14.6%
7,CN1CCN(Cc2nc3cc(NC(=O)COc4ccc([N+](=O)[O-])cc4)ccc3n2C)CC1,-2.13%
8,CC(Sc1cccc[n+]1[O-])C(=O)Nc1cccc(S(=O)(=O)N2CCOCC2)c1 (stereo unspecified),-6.74%
9,COc1ccccc1N1CC(O)=C(c2nc3ccccc3s2)C1=N,31.4% (active)
10,Cc1c(Cl)cccc1NC(=O)NCc1ccc(C)n1C,-6.17%
11,COc1ccc(OC)c(C(O)c2nc3ccccc3n2C)c1 (stereo unspecified),-12.2%
12,O=C(O)c1cc([N+](=O)[O-])c(Nc2cccc3ccccc23)c([N+](=O)[O-])c1,1.25%
13,CCc1nn(CC(=O)N2CCN(CC)CC2)c(=O)c2cccn12,-0.821%
14,Cc1cc(C)cc(OCC(=O)NC(C)c2ccccc2)c1 (stereo unspecified),16.2%
15,CCN(CC)c1ccc(C(=O)Nn2c(C)nc3ccccc3c2=O)cc1,1.76%
16,COc1ccc(C(=O)CC(=O)C(=O)Nc2cc([N+](=O)[O-])ccc2OC)cc1,-3.5%
17,CC(=O)Nc1ccccc1OC(C)C(=O)N1CCC(C)CC1 (stereo unspecified),-7.84%
18,O=C(Nc1ccc(C(=O)NCc2ccccc2Cl)cc1)C1=CSCCO1,47.1% (active)
19,CC(C)CC(=O)N/C(N)=N/c1nc2ccccc2s1,61.6% (active)
20,O=C(Nn1cnc2ccccc2c1=O)c1ccccc1,58.6%
21,N/C(Cc1ccc([N+](=O)[O-])cc1)=N\OC(=O)COc1ccc2ccccc2c1,12.2%
22,Cc1ccc(S(=O)(=O)Nc2nc(C)cc(N/N=C/c3ccc(O)cc3)n2)cc1,9.39%
23,COc1ccc(N(CC(=O)N2CCOCC2)S(=O)(=O)c2ccccc2)cc1Cl,-9.7%
24,CCCNC(=O)c1cnc(-c2ccccc2)nc1-c1ccccc1,-8.32%

row,Compound,inhibition
1,O=[N+]([O-])c1ccccc1/C=C/CN1CCCC(CO)C1 (stereo unspecified),-4.92%
2,C=CCOc1ccc(C(=O)Nc2ccccc2C(=O)N2CCCC2)cc1,13.9%
3,Cc1cc(=O)oc2c(C)c(OCC(=O)NCCc3ccc(S(N)(=O)=O)cc3)ccc12,-5.85%
4,Fc1ccc2nc(N3CCCCC3)sc2c1,82% (active)
5,CC1Cc2cc(/C(O)=C3\C(=O)C(=O)N(Cc4cccnc4)C3c3ccccc3F)ccc2O1 (stereo unspecified),-7.46%
6,NC(=O)C1CCN(CC(O)CSc2ccc(F)cc2)CC1 (stereo unspecified),2.41%
7,C=C(C)CNC(=S)Nc1ccc(S(=O)(=O)Nc2cnc3ccccc3n2)cc1,6.75%
8,O=C(NC1CC1)C(Cc1ccccc1)NS(=O)(=O)c1ccccc1F (stereo unspecified),-4.61%
9,CC1CC(C)CN(C(=O)CSc2ccsc2[N+](=O)[O-])C1 (stereo unspecified),63.3% (active)
10,O=C(Nc1ccnc(-c2ccncc2)n1)c1cccs1,-8.52%
11,COc1ccc(S(=O)(=O)Nc2c(C)n(C)n(-c3ccccc3)c2=O)cc1,1.34%
12,Oc1ccc(-c2c(-c3ccccc3)nn3c(C(F)(F)F)cc(C(F)(F)F)nc23)cc1,-10.8%
13,COc1cc(C(=O)OCC(=O)NC(C)CCc2ccccc2)cc(OC)c1OC (stereo unspecified),-9.96%
14,Fc1ccc(COc2ccc(-c3nnco3)cc2)cc1,63.9% (active)
15,O=C(Nc1ccon1)c1sc2ccccc2c1Cl,88% (active)
16,O=[N+]([O-])c1cnc2ccc3ccccc3c2c1,27.3%
17,COc1ccc(NC(=O)CNC(=O)Cn2ccc3ccccc3c2=O)c(OC)c1,-5.3%
18,CCN(C(=O)Cc1c(C(=O)O)n(CC)c2ccccc12)c1ccccc1C,1.61%
19,Cc1nc(/N=C(\N)NC(=O)NC2CCCCC2)nc2ccccc12,30.3% (active)
20,COc1ccc(S(=O)(=O)N(C)CC(=O)Nc2ccc3c(c2)OCCO3)cc1OC,24.6%
21,O=C(CN1CCN(S(=O)(=O)c2ccc(F)cc2)CC1)NC1CC1,-30.6%
22,COc1ccc(CN2CCN(Cc3ccc(OC)c(OC)c3OC)CC2)cc1,-4.07%
23,O=S(=O)([N-]c1nc2ccccc2nc1-[n+]1ccc(Cc2ccccc2)cc1)c1ccc(Br)s1,47.8% (active)
24,Cn1c(=O)c2c(nc(OCc3cccnc3)n2Cc2ccccc2)n(C)c1=O,39.2% (active)

row,Compound,inhibition
1,COCC1CCCN(C(=O)c2ccc3oc(C(C)C)nc3c2)C1 (stereo unspecified),13.8%
2,O=C(CSc1nc(C2CC2)nc2ccccc12)Nc1cccc(O)c1,-5.2%
3,Cc1occc1C(=O)Nc1cccc(Cn2cccn2)c1,39.7%
4,CCC(C)(C)c1ccc(Oc2ccc(NC(=O)COC(=O)C3=COCCO3)cc2)cc1,23.6%
5,COCCN1C(=O)C(=O)/C(=C(/O)c2ccc(S(=O)(=O)N3CCCCC3)cc2)C1c1ccc(OC)c(OC)c1 (stereo unspecified),11%
6,O=C(Nc1ccc(C(=O)O)c(O)c1)c1ccccc1,2.52%
7,CC1CN(S(=O)(=O)c2cccc(C(F)(F)F)c2)CN1C(=O)N1CCOCC1 (stereo unspecified),29.9%
8,O=C(Nc1ccc2nccnc2c1)c1ccco1,98.5% (active)
9,c1ccc(CSCCc2ccncc2)cc1,-5.65%
10,CN1C(=O)C2(OCCCO2)c2cc(Cl)ccc21,-14.7%
11,Cc1cc(C)c(OCC(=O)N(Cc2cccs2)C2CCS(=O)(=O)C2)c(C)c1 (stereo unspecified),12.7%
12,CCC(C(=O)NCCC(C)C)N(Cc1ccccc1Cl)C(=O)c1snc(C(N)=O)c1N (stereo unspecified),-5.11%
13,CCCCOC(=O)Nc1nnc(CC(=O)NCc2ccccc2)s1,-13.9%
14,O=c1c2c(nc3cc(-c4cccc(Cl)c4)[nH]n13)CCCC2,59.1% (active)
15,CC(=O)N(Cc1cc(=O)[nH]c2ccccc12)c1ccc(C)cc1C,-8.12%
16,Cc1ccc2c(c1)c1ncnc(N3CCc4ccccc4C3)c1n2C,61.5% (active)
17,COc1ccc(O[C@H]2C=C[C@@H](c3ccccc3)O[C@@H]2CO/N=C/C[C@@H]2C=C[C@H](OC(C)=O)[C@@H](COC(C)=O)O2)cc1,16.1%
18,OCCCN1c2ccccc2Nc2nnc(-c3ccccc3)cc21,57.2% (active)
19,CCOC(=O)c1c(NC(=O)c2ccc(N3CCOCC3)c([N+](=O)[O-])c2)sc(C)c1C,9.37%
20,O=C(CSc1ccsc1[N+](=O)[O-])N1CCCCC1,6.79%
21,Cc1cccc(CN2CCC(n3nccc3NC(=O)c3ccccc3C)CC2)n1,-8.84%
22,CC(NC(=O)C(=O)Nc1nccs1)c1ccccc1 (stereo unspecified),-4.59%
23,CCOc1ccccc1Nc1ccc2nonc2c1[N+](=O)[O-],-7.22%
24,Nc1c(NCCc2ccccc2)c2ccccc2oc1=O,60.3% (active)
